NTR1 agonist – NTR1 (human) agonism. actives 0.17% (n = 330,000). activation, % at 20 µM. NTR1-U2OS beta-arrestin-GFP spot imaging, agonist mode. AID 493036;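 active = activation at or above 40% of the spot to cytoplasm intensity ratio, with at least 20 cells analyzed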
A1 inh – inhibitors of the anti-apoptotic protein A1, read as caspase activation; actives 0.066% (n = 330,000); AID 2462; caspase activation, % (test concentration not listed); MEF A1-2A-BIM cells, Caspase-Glo 3/7 luminescence, 3 h; percent of clofoctol response, vehicle zero;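 active = over half of replicate activation scores above 10%, or exactly half above 10 with the replicate mean above 10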
Mdm2 MdmX PPI – inhibitors of human Mdm2/MdmX interaction. SaOS-2 split-luciferase Mdm2/MdmX complementation, luminescence. inhibition, % at 8 µM. actives 3% (n = 330,000);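 active = inhibition of at least 50% at 8 µM in the primary screen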
Target sequence (O15151 whole entry, looked up): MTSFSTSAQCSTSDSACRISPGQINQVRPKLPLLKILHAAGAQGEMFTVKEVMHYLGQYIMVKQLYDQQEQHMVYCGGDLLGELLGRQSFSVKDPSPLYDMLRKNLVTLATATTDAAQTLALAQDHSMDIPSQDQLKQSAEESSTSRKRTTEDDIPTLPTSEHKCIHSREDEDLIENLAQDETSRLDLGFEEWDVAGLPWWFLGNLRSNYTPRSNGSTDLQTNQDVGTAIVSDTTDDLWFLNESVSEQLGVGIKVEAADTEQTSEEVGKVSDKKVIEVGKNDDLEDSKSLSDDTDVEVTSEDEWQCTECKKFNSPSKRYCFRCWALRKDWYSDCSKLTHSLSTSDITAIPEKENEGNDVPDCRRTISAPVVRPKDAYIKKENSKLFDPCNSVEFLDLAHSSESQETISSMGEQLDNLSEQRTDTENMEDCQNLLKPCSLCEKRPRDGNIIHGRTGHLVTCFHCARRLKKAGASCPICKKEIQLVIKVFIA
Target sequence (Q00987 whole entry, looked up): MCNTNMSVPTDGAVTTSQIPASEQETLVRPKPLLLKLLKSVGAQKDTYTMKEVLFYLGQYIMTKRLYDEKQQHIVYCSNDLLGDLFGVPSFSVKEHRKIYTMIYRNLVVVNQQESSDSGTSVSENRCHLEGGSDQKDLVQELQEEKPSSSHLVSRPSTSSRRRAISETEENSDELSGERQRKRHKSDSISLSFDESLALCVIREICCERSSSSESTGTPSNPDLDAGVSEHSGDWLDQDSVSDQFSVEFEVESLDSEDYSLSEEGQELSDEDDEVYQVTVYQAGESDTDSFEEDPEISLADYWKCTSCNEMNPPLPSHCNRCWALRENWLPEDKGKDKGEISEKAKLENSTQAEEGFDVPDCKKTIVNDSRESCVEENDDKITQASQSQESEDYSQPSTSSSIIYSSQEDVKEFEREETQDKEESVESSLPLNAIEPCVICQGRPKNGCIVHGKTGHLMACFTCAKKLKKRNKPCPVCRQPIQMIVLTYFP
Beta cell apopt – beta cell apoptosis inhibition; protection from apoptosis, % (concentration not given with the values); INS-1E cytokine-induced death, ATP luminescence, 48 h; percent of positive-control rescue, neutral wells zero; actives 0.8% (n = 300,000);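 active = Every replicate reaches about 75%, or at least half do and their mean reaches it too, limit read from the data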;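 also: higher means more ATP so stronger rescue from cytokine killing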
Jurkat NFkB inh – lowers PMA/ionomycin-induced NF-kB signal in Jurkat cells. PMA/ionomycin-induced NF-kB luciferase reporter, luminescence. inhibition, % at 4 µM. actives 0.53% (n = 330,000); in the data active = inhibition above about 50%
697 NFkB inh – lowers PMA/ionomycin-induced NF-kB signal in 697 B cells. 697 B-cell NF-kB luciferase reporter, 16 h. inhibition, % at 4 µM. actives 0.33% (n = 330,000). AID 435022; in the data active = inhibition above about 35%
Mdm2-MdmX conf – human Mdm2/MdmX binding inhibition, confirmed. luminescent assay. inhibition, % at 8 µM. shares compounds with Mdm2 MdmX PPI. actives 55% (n = 10,000). AID 489028; in the data active = inhibition above about 40%
FLuc counter – full-length luciferase inhibition in Mdm2/MdmX counter-screen | shares compounds with Mdm2 MdmX PPI | SaOS-2 full-length luciferase counterscreen, luminescence | inhibition, % at 8 µM | actives 77% (n = 6,200) | AID 504607;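 active = mean inhibition at 8 µM reaching about 37%, which flags the compound as non-specific, limit read from the data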;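 also: p53-null SaOS-2 cells with luciferase driven by a doxycycline-inducible promoter; compound on cells about two nights before reading with doxycycline added after day one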
Of the large screens only hits and unclear results are named; the others gave an inactive call (follow-up assays come after a bar, where shown). Only some compounds are listed: those with a hit (about 3.8% of all), similar ones and a draw of the others.

O=C1/C(=C/c2ccccc2)NC(=S)N1C(c1ccccc1)c1ccccc1	Mdm2 MdmX PPI 51 | Mdm2-MdmX conf 59 | FLuc counter 61
Cc1nn(Cc2ccccc2)c(C)c1NC(=O)CSc1nc(C2CC2)nc2c1cnn2-c1ccccc1	none
Cc1cccc(NC(=O)CSc2cccc[n+]2[O-])c1C	none
CC(C)Cn1c(N)c(C(=O)COC(=O)c2ccc(Br)cc2)c(=O)n(C)c1=O	none
C=C[C@]1(C)C[C@H]1[C@H](NP(=O)(c1ccccc1)c1ccccc1)c1ccccc1	none
Cc1ccc2c(c1)c1c3n2CCN(C(=O)CCl)C3CCC1 (centres undefined)	Mdm2 MdmX PPI 51 | Mdm2-MdmX conf inactive | FLuc counter 92
COc1ccccc1NC(=O)CCc1nnc2ccc(N3CCC4(CC3)OCCO4)nn12	none
O=C(OCC(=O)N1CCN(C(=O)c2ccco2)CC1)c1ccccc1NCCO	none
O=C(N/N=C1\CCCc2ccccc21)c1cccc([N+](=O)[O-])c1	none
Cc1nn(C)c(C)c1CN(C)S(=O)(=O)c1ccc(F)cc1	none
COc1ccc(C(C)=O)cc1CSc1nnc(-c2ccc(Cl)cc2)n1-c1ccccc1	Mdm2 MdmX PPI 63 | Mdm2-MdmX conf 49 | FLuc counter inactive
N#CC1=C(N)Oc2cc(N)ccc2C1c1ccc(F)cc1F (centres undefined)	Mdm2 MdmX PPI 59 | Mdm2-MdmX conf inactive
O=[N+]([O-])/C=C/c1c(OCc2ccccc2)ccc2ccccc12	NTR1 agonist 61, Mdm2 MdmX PPI 95, Beta cell apopt 115 | Mdm2-MdmX conf 100 | FLuc counter 50
CC(C)[C@H](NC(=O)c1ccco1)C(=O)OCC(=O)c1ccc2c(c1)NC(=O)CO2	none
CCN(CC)C(=O)[C@H]1C[C@H](CC(=O)NCc2ccco2)C(=O)N2CCc3c([nH]c4cc(-c5ccco5)ccc34)[C@]12C	none (no result: A1 inh, Beta cell apopt, Jurkat NFkB inh)
COC(=O)Nc1nc(-c2ccccc2)c(C(=O)c2ccc(Cl)cc2)s1	Mdm2 MdmX PPI 61 | Mdm2-MdmX conf 55 | FLuc counter 88
COc1ccc(C(=O)Oc2c(CN3CCOCC3)cc(Cl)c3cccnc23)cc1	Mdm2 MdmX PPI 55.0 | Mdm2-MdmX conf inactive | FLuc counter 42.6
CCC1CSC(Nc2ccc(C(=O)/C=C/c3ccc(Oc4ccccc4)cc3)cc2)=N1 (centres undefined)	Mdm2 MdmX PPI 54.9 | Mdm2-MdmX conf inactive
CSc1ncc(Cl)c(C(=O)Nc2cccc3ccccc23)n1	none
Cc1coc2c1C(=O)C(=O)c1c-2ccc2c1CCCC2(C)C	Mdm2 MdmX PPI 53 | Mdm2-MdmX conf inactive
O=C(Nc1nc(-c2nc3ccccc3s2)cs1)c1ccco1	Mdm2 MdmX PPI 73 | Mdm2-MdmX conf inactive
C=CCn1c(COc2ccc(Cl)cc2)nnc1SCC(=O)N/N=C/c1cccc(O)c1	none
O=C(CC1C(=O)NCCN1Cc1c(F)cccc1Cl)NCCCN1CCCC1=O (centres undefined)	none
COc1ccc(S(=O)(=O)c2snnc2C)cc1	none (no result: Beta cell apopt)
CCCN(CCC)CCCNC(=O)Cn1cnc2sc(C)c(S(=O)(=O)N3CCOCC3)c2c1=O	none
CCOC(=O)c1ccc(NC(=O)Nc2cccc(C)n2)cc1	Mdm2 MdmX PPI 57 | Mdm2-MdmX conf inactive
CCOC(=O)C1=C(COC(=O)/C=C/c2cccc(Cl)c2)NC(=O)NC1C (centres undefined)	none (no result: Beta cell apopt)
CC(C)(C)OC(=O)[C@H](Cc1ccccc1)NC(=O)c1[nH]cnc1C(=O)Nc1ccc(Cl)cc1	Mdm2 MdmX PPI 50.9 | Mdm2-MdmX conf inactive
CC1CC(NC(=O)c2c(O)nc3sccn3c2=O)CC(C)(C)C1 (centres undefined)	none
COc1ccc(-c2csc(NC(=S)NC(=O)/C=C/c3ccco3)n2)cc1Br	Mdm2 MdmX PPI 85 | Mdm2-MdmX conf 65 | FLuc counter 59
CC1CC(C)CN(S(=O)(=O)c2ccc(C(=O)N(C)Cc3ccccc3)cc2)C1 (centres undefined)	none
CCOC(=O)c1ccc(NC(=O)c2ccc(NC(=O)c3ccccc3)cc2)cc1	none
COc1ccc(Nc2nc(Nc3ccc(OC)cc3OC)nc(N3CCN(C)CC3)n2)c(OC)c1	Mdm2 MdmX PPI 51 | Mdm2-MdmX conf inactive

Source: PubChem (several laboratories)
